This is part of a sample that, as a whole, favours compounds with a hit. Of some 79,000 tested, about 15% had one in any assay. A number with no mark means an inactive call. Calls of active or inactive are those of the source. No stated cut-off is given here; in the data, active means growth inhibition above about 70%; inactive means the rest.
Assays:
[1] = NCI Yeast Anticancer Drug Screen. Data for the rad50 strain (AID 155);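 further: 0% = growth of vehicle-only cultures of the same strain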; settings: S. cerevisiae rad50 strain growth inhibition; at 50.0 µM; hits give high values
Summary of the method: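 A DNA repair-deficient yeast mutant serves as the test organism; compound-induced growth inhibition is calculated against vehicle-treated cells.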

[2] = NCI Yeast Anticancer Drug Screen. Data for the mec2-1 strain (AID 157); settings: S. cerevisiae mec2-1 strain, at 50.0 µM, hits give high values
Summary of the method: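 Growth inhibition is read against vehicle-treated controls after compound exposure of the mec2-1 yeast strain, which is defective in DNA damage repair or cell cycle control.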

[3] = NCI Yeast Anticancer Drug Screen. Data for the sgs1 mgt1 strain (AID 161);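 further: 0% = growth of cultures given vehicle only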; settings: S. cerevisiae sgs1 mgt1 strain, at 50.0 µM, hits give high values
Summary of the method: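 Growth of a repair-deficient yeast mutant was monitored after compound treatment and expressed as inhibition relative to vehicle-treated cultures.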

[4] = NCI Yeast Anticancer Drug Screen. Data for the cln2 rad14 strain (AID 165);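 further: 0% = growth equal to vehicle treated cultures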; settings: S. cerevisiae cln2 rad14 strain, at 50.0 µM, hits give high values
Summary of the method: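 Growth inhibition, relative to vehicle-treated controls, is the read-out. The test organism is a yeast strain with defined genetic alterations, cln2 rad14.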

[5] = NCI Yeast Anticancer Drug Screen. Data for the bub3 strain (AID 167); settings: S. cerevisiae bub3 mutant strain, at 50.0 µM, hits give high values
Summary of the method: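 Inhibition values come from growth of compound-treated mutant yeast normalised to vehicle-treated controls.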

[6] = NCI Yeast Anticancer Drug Screen. Data for the mlh1 rad18 strain (AID 175); settings: S. cerevisiae mlh1 rad18 strain growth inhibition; at 50.0 µM; hits give high values
Summary of the method: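 Cells of a genetically altered yeast strain, deficient in DNA damage repair, were treated with compound. Their growth was then compared with that of vehicle-treated cultures to give inhibition.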

Row | Compound | growth inhibition [1] [%] | growth inhibition [2] | growth inhibition [3] | growth inhibition [4] | growth inhibition [5] [%] | growth inhibition [6]
1 | Cc1cc(=O)n(-c2ccc(-c3ccc(-n4c(C)c(C(=O)O)c(C)cc4=O)cc3)cc2)c(C)c1C(=O)O | -45 | 6.35% | 19.3% | 24.1% | -2.4 | 27.6%
2 | CCN(C(=S)Nc1cccc(OC)c1)c1ccccc1 | -17.2 | -36.9% | 18% | -1.45% | -17.1 | -6.8%
3 | CNC(=O)Nc1ccc(C(=O)O)cc1 | 9.2 | 4.35% | 5.35% | -38.1% | 9.8 | 5.2%
4 | CC(=O)NC1C(OCc2ccccc2)OC(CO)C(O)C1OC(C)C(=O)NC(C)C(=O)N[C@@H](CCC(=O)OCCCNC1c2ccccc2Nc2cccc([N+](=O)[O-])c21)C(N)=O (stereo partly specified) | 63.4 | 82.7% (active) | 78.2% (active) | 83.5% (active) | 11.7 | 77.8% (active)
5 | CCCCNc1ncnc2c1cnn2C | -3.2 | 18.9% | -28.2% | -11.9% | -7.1 | -4.3%
6 | Cc1ccc2c(c1)C1(c3ccccc3)Oc3ccc(C)cc3C(c3ccccc3)(O2)O1 | 12.2 | 5.75% | 10.7% | 25.3% | -4.9 | -7.2%
7 | C=CCOc1ccc2cc(Br)ccc2c1 | 3.85 | -2.55% | 6.3% | -24.1% | 4.4 | 14.9%
8 | CCC1OC(=O)CC(O)C(C)C(OC2OC(C)C(O)C(N(C)C)C2O)C(CC=O)CC(C)C(=O)/C=C/C2(C)OC2C1C (stereo unspecified) | -13.4 | -43% | -23.5% | -18.7% | -28.9 | -36.4%
9 | Cc1ccccc1C(=O)OC1CCCCC1 | 9.2 | -13.1% | -9.65% | -39.5% | 9.8 | 5.7%
10 | C#CCN | 9.25 | 2% | 2.8% | 3.75% | 8.05 | -12.7%
11 | COC(=O)c1ccccc1NC(=O)c1ccccc1C(=O)O | 6.4 | 41% | 35% | -6.55% | 28.5 | 37.2%
12 | CC(=O)N1Cc2c(cc(C)[nH]c2=O)C1=O | 9 | 10.5% | 6.45% | 10.7% | 1.05 | 7.65%
13 | N#Cc1c(N)nc([Se]CC(=O)c2ccc(Cl)cc2)c(C#N)c1-c1ccco1 | -7.45 | -3.45% | 2.3% | 9.4% | 4.1 | 10.9%
14 | c1ccc(C2N3CCCCC3[C@@H]3c4[nH]c5ccccc5c4CCN23)nc1 (stereo partly specified) | -26.8 | -36.5% | -6.5% | 13.3% | -25.9 | -4.1%
15 | Fc1ccc(Cl)c(-c2nc3ccccc3[nH]2)c1 | 14.2 | 15.4% | 2.85% | 2.35% | -1.5 | 47.3%
16 | C[N+](C)(N)c1nc(N)c(C#N)c(C#N)c1C#N | 13.6 | -18.7% | -10.9% | -24.4% | 5.1 | 13.8%
17 | C/C([O-])=N\[N+](C)(C)Cc1ccccc1 | -4.65 | 0.8% | -11.7% | -23.4% | -6.6 | 5.8%
18 | COc1ccccc1NC(=S)N/C=C(\C#N)c1nc2ccccc2s1 | -28.4 | 5.95% | -8.9% | 3.45% | 2.3 | -3%
19 | C=Cc1c(Cl)cccc1Cl | 0.25 | -8.85% | -5.55% | 3.5% | -18.6 | -11.3%
20 | O=c1[nH]c(=S)c2ncn(C3OC(CO)C(O)C3O)c2[nH]1 (stereo unspecified) | -0.5 | -13.7% | -11.1% | 4.4% | -1.1 | 11.8%
21 | O=C([O-])C(=O)[N-]CCC[N-]C(=O)C(=O)[N-]CCC[N-]C(=O)C(=O)[O-].[Cu+2].[Cu+2].[Na+] | -8.45 | -13.6% | 4.35% | -21.8% | -7.7 | 8.9%

Row | Compound | growth inhibition [1] [%] | growth inhibition [2] | growth inhibition [3] | growth inhibition [4] | growth inhibition [5] [%] | growth inhibition [6]
22 | CC(=O)CC1CCc2ccc3ccccc3c2C1c1cccc2ccccc12 (stereo unspecified) | 2.35 | 8.2% | -6.85% | 26.4% | 2.4 | 25.4%
23 | O=c1cn[nH]c2c(Br)cc(Br)cc12 | 12 | -0.3% | -1.6% | 2.65% | -9.9 | 16.4%
24 | O=C1COC(=O)N1 | -6.85 | -22.4% | -3.45% | -3.35% | 0.2 | 8.25%
25 | CCCNC(=O)Nc1ccc(OC)cc1Cl | -12.1 | -9.45% | -1.65% | -59.3% | -6.3 | -15.6%
26 | Nc1nnc(CCCCCCCc2nnc(N)o2)o1 | -6.25 | 12.6% | 3.45% | 7.5% | 6.85 | 13.2%
27 | CCCc1c(Cl)nc(Cl)nc1Cl | -8.75 | 26.8% | 11.8% | -54.8% | 5.2 | -22.4%
28 | CS(=O)(=O)OC1CCCS(=O)(=O)c2ccccc21 (stereo unspecified) | -12.9 | -12.8% | 3.65% | -46.9% | -1 | -6.45%
29 | O=C(NC(c1ccccc1)c1cccs1)c1cccs1 (stereo unspecified) | -2.95 | -4.45% | 1.05% | -38.4% | 30.1 | 3.95%
30 | COC(=O)C1CC(=O)c2cc(OC)ccc2C1 (stereo unspecified) | -1.85 | 2.8% | -7.7% | 6.05% | -7.75 | -27.1%
31 | CC(C)(C)NC(=O)Oc1ccc2ccccc2c1 | 1.75 | -14.6% | -6% | -84.9% | 10.3 | -15.7%
32 | O=C(O)c1ccccc1SC(Sc1ccccc1C(=O)O)c1ccccc1 | -11.8 | -10.7% | -2.35% | -7.85% | 12.1 | 10.6%
33 | CCOC(OC(C)=O)[C@@H]1C=C[C@H](C)N(c2ccc([N+](=O)[O-])cc2)O1 (stereo partly specified) | 25.4 | 13.9% | 39.5% | 18.1% | 42.6 | 32.8%
34 | CCCCCCCC(=O)NN(Cn1c(=S)sc2ccccc21)Cn1c(=S)sc2ccccc21 | 32 | 9.25% | 26.7% | 21.7% | -2.7 | 6.65%
35 | CCOc1ccc(CN(CCN2CCCCC2)c2ccccn2)cc1 | 26.6 | 9.45% | 23.4% | -7.4% | 11.5 | 24.1%
36 | CCCCN=C=NCCC[N+](C)(C)C | 0.4 | 7.2% | 0.9% | 10% | 2.8 | 8.2%
37 | COc1ccc(CCN2C(=O)C(=O)N(C(C)C)C2=O)cc1OC | 7.9 | 1.6% | 13% | 16.4% | 4.85 | 14.7%
38 | NC(=O)c1cc([N+](=O)[O-])cnc1Sc1ncccn1 | 40.8 | 14.9% | 21.7% | 18.2% | 29.9 | 44.6%
39 | Cc1ccc(S(=O)(=O)OC(c2ccccc2)C(F)(F)F)cc1 (stereo unspecified) | -4.05 | -15.6% | -7.2% | 6.9% | 2.9 | 2.85%
40 | COc1ccc(/C(O)=C/c2nc3cccc([N+](=O)[O-])c3[nH]c2=O)cc1 | 20.2 | -14.8% | 2.3% | -14.1% | -35.4 | 17.7%
41 | COc1ccccc1NC(=O)c1nc2ccc([N+](=O)[O-])cc2nc1C | 21.4 | 19.1% | 1.65% | 15.4% | 33.9 | 20.4%
